Assay outcomes as filed in PubChem.
DT40 TDP1 no CPT: qHTS for Inhibitors of human tyrosyl-DNA phosphodiesterase 1 (TDP1): qHTS in cells in absence of CPT; DT40 Tdp1-/- hTDP1 cells, no CPT, ATP luminescence, 48 h; Potency, µM (top dose mostly 46.2 µM), hits mostly inhibitors; actives 15% (n = 420,000); AID 686978, 2013; note: nearly all actives have a fitted effect of over 55% in size
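Chicken DT40 Tdp1-/- cells complemented with human TDP1, screened without camptothecin (DMSO vehicle only), 400 cells/well. Compounds pin-transferred, cells incubated at 37 °C for at least 48 hr. Growth read as ATP-dependent luminescence (CellTiter-Glo, 30 min at RT).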
S2 tox: cell viability loss in ATXN counter-screen | S2 cells (HEK-293 line with an ATXN2-luciferase reporter) viability, CellTiter-Fluor protease fluorescence, 24 h | AID 651635 | Potency, µM (top dose mostly 56.7 µM), actives largely listed as cytotoxic | actives 0.49% (n = 400,000); note: nearly all actives have a fitted effect of over 40% in size
TGFb inhibitor: inhibitors of TGF-b signaling; HepG2 CAGA-GFP TGF-b/SMAD3 reporter, GFP fluorescence, 18 h; TGF-beta stimulated, 500 pg/mL final; Potency, µM (doses to about 46.1 µM), hits mostly inhibitors; actives 1.2% (n = 410,000); AID 588855; note: nearly all actives have a fitted effect of over 65% in size
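Using HEPG2 CAGA-GFP reporter cells at 1000 cells/well, we pinned test compounds, stimulated with recombinant TGF-beta (500 pg/mL final) and measured total well GFP after 18 h.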
HepG2 tox: kills HepG2 cells in TGF-b inhibitor counter-screen; HepG2 CAGA-GFP viability, ATP luminescence, 18 h; Potency, µM (titrated, usually from 46.1 µM), hits mostly cytotoxic; actives 0.76% (n = 410,000); AID 588856
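HepG2 CAGA-GFP cells (1000/well, DMEM with 1% FBS) received compound, then TGF-beta at 500 pg/mL final, and were incubated 18 hours at 37 degrees C. Viability was read by CellTiter-Glo luminescence. Media-only wells were set as complete cell-killing and DMSO as no toxicity.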
TDP1 cell CPT: DT40-hTDP1 cell growth loss with CPT; Potency, µM (top dose mostly 46.2 µM), actives largely listed as inhibitors; AID 686979; chicken DT40 Tdp1-/-;hTDP1 cells + 20 nM CPT, ATP luminescence, 48 h; actives 12% (n = 420,000); note: nearly all actives have a fitted effect of over 55% in size
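Chicken DT40 Tdp1-/- cells stably complemented with human TDP1 were seeded at 400 cells/well in medium containing 20 nM camptothecin, exposed to pin-transferred compounds, and grown at 37 °C for at least 48 hr. Viability was read as ATP luminescence.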
ATXN2 expr inh: ATXN2 expression inhibition; HEK-293 ATXN2-luciferase reporter, luminescence, 24 h; Potency, µM (highest dose often 57 µM), actives largely listed as inhibitors; actives 0.72% (n = 360,000); AID 1745845; note: nearly all actives have a fitted effect of over 55% in size
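ATXN2-luciferase reporter cells (luciferase flanked by upstream and downstream ATXN2 gene portions) were treated 24 h at 37 °C with compounds at up to 57 uM. SteadyGlo luminescence gave expression; GF-AFC fluorescence gave viability.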
Hits are given with their value; 0 = inactive; ? = inconclusive; - = not tested or not shown; [ ] = remark or other dose. In the library only some 17% were active in any assay of this set; here they are far more common. Calls come from the whole dose curve; as a rule, active = well fitted curve in the direction sought with a large enough effect; inconclusive = small, poorly fitted or top-dose-only effect, or another doubt; inactive = no such curve, though single readings can be large; an effect the other way counts as inactive or inconclusive.

SMILES	DT40 TDP1 no CPT	S2 tox	TGFb inhibitor	HepG2 tox	TDP1 cell CPT	ATXN2 expr inh
CN(C(=O)c1cccc(NC(=O)Cc2ccc(NC(=O)C3CCN(C(=O)C4CCC4)CC3)cc2)c1)C1CCC1	?	0	0	0	?	0
CN1CCN(/C=N/c2sc3c(c2C#N)CCCCC3)CC1	?	0	0	0	?	0
CCOc1ccc(NC(=O)CC2C(=O)N(c3ccc(C)cc3)C(=O)N2C2CCCCC2)cc1 (centres undefined)	?	0	?	0	18.4µM	0
Cc1c(C)c2c(c(C)c1OC(=O)c1cccnc1)CC[C@@](C)(CCC[C@H](C)CCC[C@H](C)CCCC(C)C)O2	0	0	-	-	0	0
N#CC1=C(N)C(C#N)(C#N)C(c2cccnc2)C2CC(c3ccccc3)CC=C12 (centres undefined)	21µM	0	0	0	16µM	0
CCCCN(CCCC)S(=O)(=O)c1ccc(NC(=O)Cc2cccs2)cc1	21µM	0	?	0	?	0
CC(C)c1cccc(OCCN2CCCC2)c1	0	0	0	0	0	0
Nc1ccc2c(c1)C(=NO)c1cc([N+](=O)[O-])ccc1-2	2.1µM	?	?	0	0.58µM	?
O=C(COc1ccccc1)Nc1ccncc1	0	0	0	0	0	0
CNC(=O)c1cc(Oc2ccc(NC(=O)Nc3ccc(Cl)c(C(F)(F)F)c3)c(F)c2)ccn1	-	-	-	-	-	19µM
COc1ccc(C(=O)CSc2nnc(-c3cc4ccccc4cc3O)n2Cc2ccco2)cc1	?	0	?	0	20.6µM	0
c1ccc(N2CC3COc4ccccc4C3=N2)cc1 (centres undefined)	0	-	0	0	0	0
Cc1nc(/N=C(\N)NC(=O)N2c3ccccc3Sc3ccccc32)nc2ccccc12	?	?	?	0	?	0
COc1ccc(Nc2n[nH]c(C)c2[N+](=O)[O-])cc1	0	0	0	0	0	0
Cc1c(C(=O)NCc2cccc(Cl)c2)sc2nc3n(c(=O)c12)CCC3	?	-	0	0	?	-
Cc1ccc(NC(=O)Nc2nnc(N(CC(C)C)CC(C)C)s2)cc1Cl	16.4µM	-	-	0	9.2µM	-
CC(=O)Nc1ccc(NC(=O)c2cc(-n3cnnc3)ccc2Cl)cc1	0	0	0	0	0	0
COCCN1CCN(C(=O)c2cc(COc3ccc(F)c(F)c3)on2)CC1	0	0	0	0	0	0
CCCNC(=O)c1ccccc1NC(=O)COc1cccc2c1OC(C)(C)C2	18.4µM	0	0	0	?	0
CC(=O)c1ccc(F)c(-c2cc(C)cc3c2OC(CNC(=O)c2csc(C)n2)C3)c1 (centres undefined)	21µM	-	-	-	0[9.04 µM]	-
Fc1ccccc1N1CCN(C2CCCN(Cc3cccc(C(F)(F)F)c3)C2)CC1 (centres undefined)	16.4µM	0	?	0	?	0
CCN(C1CCS(=O)(=O)C1)S(=O)(=O)c1ccc2ccccc2c1 (centres undefined)	0	0	0	0	0	0
Cc1nc(NC(=O)c2c(-c3ccccc3Cl)noc2C)sc1C	?	0	0	0	16µM	0
CCOc1ccc(C(C(=O)NCC2CCCO2)N(C(=O)c2snc(C(N)=O)c2N)c2ccccc2F)cc1 (centres undefined)	?	?	0	0	20.6µM	0
O=C(c1ccc(Cl)c(S(=O)(=O)N2CCCC2)c1)N1CCN(c2ccccc2)CC1	?	0	0	0	18µM	0
SMILES	DT40 TDP1 no CPT	S2 tox	TGFb inhibitor	HepG2 tox	TDP1 cell CPT	ATXN2 expr inh
O=C(Cc1cccc(NC(=O)C2CCCN(C(=O)C3CCCCC3)C2)c1)Nc1cccc(C(=O)N2CCCCC2)c1 (centres undefined)	0	0	0	0	0	0
COC(=O)/C=C/c1ccccc1S(=O)(=O)NC(C)C	?	-	0	0	?	-
Cc1ccc2oc(-c3ccccc3)c(C(=O)O)c(=O)c2c1	23µM	0	0	0	?	0
Cc1cccc(C)c1NC(=O)C(c1ccncc1)n1c(=O)c(-c2ccccc2)nc2ccccc21 (centres undefined)	?	-	-	-	0	-
N#Cc1ccc(S(=O)(=O)N2CCN(C(=O)[C@@H]3CCCN3C(=O)c3cccs3)CC2)cc1	0	0	0	0	0	0
CCOC(=O)Cn1c(=O)n(CC2CCCO2)c2nc(-c3ccc(OC)cc3OC)nc(C(N)=O)c21 (centres undefined)	-	0	0	0	-	0
CCN1C[C@@H]2[C@@H]3C(=O)N(Cc4ccccc4)C(=O)[C@@H]3[C@](Cc3ccccc3)(C1=O)N2C(=O)c1ccc(C)cc1	0	0	?	0	0	0
COc1cc(CNc2ccc(N3CCCC3)cc2)ccc1OCc1ccccc1F	4.6µM	0	0	0	3.7µM	0
CC1CN(C(=O)C2CC2)C(C)CN1C(=O)C1CC1 (centres undefined)	0	0	0	0	0	0
Cc1ccc(S(=O)(=O)NCc2cccnc2)cc1C	0	0	0	0	0	0
Cc1ccc(O)c(NC(=O)CCSc2nc(-c3ccco3)cc(C(F)(F)F)n2)c1	18µM	?	?	0	?	?
O=[N+]([O-])c1ccc(NCCCNS(=O)(=O)c2ccccc2)c(Cl)c1	16µM	?	0	0	?	0
COc1cccc(Nc2nc(Nc3ccc(Cl)c(C(=O)O)c3)nc(C)c2[N+](=O)[O-])c1	0	?	0	0	0	0
CCc1ccc(CNC(=O)CC2C(=O)NCCN2Cc2ccccc2F)nc1 (centres undefined)	5.2µM	0	0	0	0	0
CCCNC(=O)c1ccc2c(=O)c(O)c(-c3ccsc3)[nH]c2c1	18µM	-	?	0	?	?
Cc1cc(Br)ccc1NC(=O)CNC(=O)Cn1ncc(Cl)c(Cl)c1=O	3.7µM	3.4µM	0	0	4.1µM	4.7µM
COc1cc(-c2cc(C(=O)OCC(=O)NC3CC3)c3ccccc3n2)cc(OC)c1OC	18µM	0	0	0	?	0
c1ccc(COc2ccc(OCCCCN3CCCC3)cc2)cc1	23µM	0	0	0	?	0
CCOc1ncccc1C(=O)OCC(=O)c1cccc(Br)c1	0	0	0	0	0	0
c1ccc2c(Nc3ccc4c(c3)OCCO4)c3c(nc2c1)CCC3	14.6µM	?	?	0	23.1µM	-
CC(C)(C)Nc1nc(Nc2ccc([N+](=O)[O-])cc2)nc(NC(C)(C)C)n1	21µM	0	0	0	21µM	0
c1ccc(Nc2c3c(nc4ccccc24)CCC3)cc1	14.6µM	0	?	0	5.17µM	0
Cc1cc(N2CCOCC2)nc(SCC(=O)c2ccc(Cl)cc2)n1	?	0	0	0	16µM	0
O=[N+]([O-])c1cc(F)cc(F)c1Nc1cc(F)cc(F)c1	0	0	0	0	0	0
